Our source for the Potency values is PubChem BioAssay (NCATS).

SMILES strings stand for the structures. Values joined by “and” are separate entries in the source; they are usually repeats but may differ in a detail not shown here. Equal entries are not always repeated. Inconclusive results are not listed. Where a call stands in place of a potency, no number is given. Active and inactive are the calls of the source. The call rests on the fitted dose curve; in most records, active means well fitted cell-killing curve with a large enough effect; inconclusive means small, poorly fitted or top-dose-only effect; inactive means no such curve, though single readings can be large or run the other way.
Potency means the concentration at half of the fitted maximal effect.

A short description of the experiment: qHTS of pediatric cancer cell lines to identify multiple opportunities for drug repurposing: Primary screen for SJ-GBM2 cells (AID 1347091). To be noted: SJ-GBM2 viability, CellTiter-Glo luminescence, 48 h; series mostly up to 46 µM. An excerpt: Drug repurposing or repositioning has been offered as a strategy for drug development in oncology programs. This approach has special potential for childhood cancers and other rare or orphan diseases, where the expected return on new drug development has been a disincentive to pharmaceuticals.
In this project we exploit the poly-pharmacology of drugs to discover new indications via phenotypic screening of a panel of 19 well-characterized cell lines derived from solid tumors seen in children and adolescents. The goal is to identify approved drugs with previously unrecognized anticancer properties that has the potential to reveal new mechanisms and biological processes involved in carcinogenesis or drug resistance. We employed a titration-based paradigm (quantitative high-throughput screening or qHTS), where all compounds were tested at multiple concentrations for their effect on cell viability. Concentration-response curves (CRCs) were derived directly from the primary screen, and both potency and efficacy values were used to identify compounds with robust bioactivity profiles. We screened the NIH Chemical Genomics Center (NCGC) Pharmaceutical Collection (NPC) and Mechanism Interrogation Plate (MIPE) small molecule collections of approved and investigational compounds against these cell lines; and measured metabolically active cells after 48 hours of compound treatment as a proxy for cell viability.
Assay Submitter: Nathalia J. Martinez, National Center for Advancing Translational Sciences, National Institutes of Health, Rockville, MD, USA; email: natalia.martinez@nih.gov
[1] Shen, M et al. Quantitative high-throughput phenotypic screening of pediatric cancer cell lines identifies multiple opportunities for drug repurposing. Oncotarget 2017 Dec 19;9(4):4758-4772. PMID 29435139.
The cells were obtained from University of North Carolina (UNC), Pediatric Preclinical Testing Program (PPT), and Coriell Institute (CI).
qHTS cell viability assay:
Cells were assayed in growth media at a density of 500-1,000 cells/well. Five microliters of cells were dispensed into 1,536-well, white, solid-bottom, TC-treated plates (Greiner Bio One) using a multidrop dispenser and incubated at 37 degrees C, 5% CO2, under a humidified atmosphere for 5 hours. Twenty-three nanoliters of compounds and controls (neutral control DMSO or positive control bortezomib at final concentration of 2.3 µM) were subsequently transferred by Kalypsys pintool. For primary screens, the MIPE collection was tested at 11-point dilutions (final concentrations range from 0.78 nM to 46 µM) and the NPC collection at 8-point dilutions (final concentrations range from 0.59 nM to 46 µM). Compounds tested in follow-up screens were assayed at 11-point dilutions. Cells were incubated for 48 hours, followed by addition of 3 uL of CellTiter-Glo (Promega). After a 15 min incubation at room temperature, samples were analyzed for luminescence intensity using a ViewLux High-throughput CCD imager equipped with clear filters.
For orientation: In qHTS, concentration-response curves come from the screen itself.
Consider `NC(N)=NC(N)=NCCc1ccccc1`, for which the Potency result was “inactive”.

With `C[C@@H]1C[C@H]2[C@@H]3CCC4=CC(=O)C=C[C@]4(C)[C@@]3(Cl)[C@@H](O)C[C@]2(C)[C@@]1(OC(=O)c1ccco1)C(=O)CCl`, the Potency was 9.35 µM (active).

Regarding `NC(=O)c1cccnc1`, the Potency result was “inactive”.

Turning to `COc1cc([C@@H]2c3cc4c(cc3[C@H](O)[C@H]3COC(=O)[C@H]23)OCO4)cc(OC)c1OC`, the Potency is 23.7 nM (active) and 1 nM (active).

For the compound `CC(N)C12CC3CC(CC(C3)C1)C2` (stereo not given), the Potency result was “inactive”.

Take `O=C(O)CCn1c2c(c3ccccc31)C[C@H](NS(=O)(=O)c1ccc(F)cc1)CC2`: the Potency result is “inactive”.

Take `CN(CCOc1ccc(CC2SC(=O)NC2=O)cc1)c1ccccn1` (stereo not given): the Potency result is “inactive”.

Regarding `Cc1onc(-c2ccccc2Cl)c1C(=O)N[C@@H]1C(=O)N2[C@@H]1SC(C)(C)[C@@H]2C(=O)O`, the Potency entry is “inactive”.

`Nc1nc(=S)c2[nH]cnc2[nH]1`: the Potency was 0.935 µM (active).

For the compound `CN(C)c1ccc(C(=C2C=CC(=[N+](C)C)C=C2)c2ccc(N(C)C)cc2)cc1`, the Potency was 1.33 µM (active) and 372 nM (active).

As to `CN(C)CCc1c[nH]c2ccc(CS(=O)(=O)N3CCCC3)cc12`, the Potency result was “inactive”.

As to `N[C@@H](C(=O)N[C@@H]1C(=O)N2C(C(=O)O)=C(Cl)CS[C@H]12)c1ccccc1`, the Potency result was “inactive”.

Take `NC(=O)N1c2ccccc2CC(=O)c2ccccc21`: the Potency result was “inactive”.

Take `CCc1cc(C(N)=S)ccn1`: the Potency result is “inactive”.

In the case of `Nc1nc(F)nc2c1ncn2[C@@H]1O[C@H](CO)[C@@H](O)[C@@H]1O`, the Potency is 0.935 µM (active).

Take `CC(C)OC(=O)OCOP(=O)(CO[C@H](C)Cn1cnc2c(N)ncnc21)OCOC(=O)OC(C)C`: the Potency entry was “inactive”.

`CCOC(=O)[C@H](CCc1ccccc1)N[C@H]1CCc2ccccc2N(CC(=O)O)C1=O`: the Potency is 23.5 µM (active).

For the compound `CC1=CC(=O)c2ccccc2C1=O`, the Potency is 23.5 µM (active).

On to `CCC(=O)O[C@]1(C(=O)CCl)[C@@H](C)C[C@H]2[C@@H]3CCC4=CC(=O)C=C[C@]4(C)[C@@]3(F)[C@@H](O)C[C@@]21C`, for which the Potency entry was “inactive”.

As to `CCn1cc(C(=O)O)c(=O)c2cc(F)c(N3CCNCC3)cc21`, the Potency result is “inactive”.

`Nc1ccc(S(=O)(=O)Nc2ccccn2)cc1`: the Potency result was “inactive”.

Turning to `O=C(O)c1cn(C2CC2)c2cc(N3CCNCC3)c(F)cc2c1=O`, the Potency result was “inactive”.

Consider `CC1=C(C(=O)O)N2C(=O)[C@@H](NC(=O)C(N)c3ccccc3)[C@H]2SC1` (stereo not given in full), for which the Potency entry is “inactive”.

Take `Cn1c(=O)c2c(ncn2CC(O)CO)n(C)c1=O` (stereo not given): the Potency result was “inactive”.

As to `CCN[C@H]1C[C@H](C)S(=O)(=O)c2sc(S(N)(=O)=O)cc21`, the Potency entry is “inactive”.

In the case of `C[C@@H](CN1CC(=O)NC(=O)C1)N1CC(=O)NC(=O)C1`, the Potency entry was “inactive”.

`CN(C)CCc1c[nH]c2ccc(C[C@H]3COC(=O)N3)cc12`: the Potency entry was “inactive”.

In the case of `CCn1cc(C(=O)O)c(=O)c2cc(F)c(N3CCNCC3)nc21`, the Potency result is “inactive”.

Regarding `CCn1cc(C(=O)O)c(=O)c2cc(F)c(N3CCN(C)CC3)cc21`, the Potency result is “inactive”.

As for `CCCCS(=N)(=O)CCC(N)C(=O)O` (stereo not given), the Potency result was “inactive”.

Turning to `OCc1ccc(-c2nn(Cc3ccccc3)c3ccccc23)o1`, the Potency entry is “inactive”.

Regarding `CC(=O)CC(c1ccccc1)c1c(O)c2ccccc2oc1=O` (stereo not given), the Potency entry is “inactive”.

Turning to `CC1=NN(c2ccccc2)C(=O)C1`, the Potency result was “inactive”.

Take `CO[C@@]12[C@H](COC(N)=O)C3=C(C(=O)C(C)=C(N)C3=O)N1C[C@@H]1N[C@@H]12`: the Potency is 14.8 µM (active).

As for `COc1cc2nc(N3CCCN(C)CC3)nc(NC3CCN(Cc4ccccc4)CC3)c2cc1OC`, the Potency is 14.8 µM (active).

For the compound `O=C(NCC1CN(c2ccc(N3CCOCC3=O)cc2)C(=O)O1)c1ccc(Cl)s1` (stereo not given), the Potency result is “inactive”.

In the case of `CN1CCN(c2c(F)cc3c(=O)c(C(=O)O)cn4c3c2OCN4C)CC1`, the Potency entry is “inactive”.

As to `CCN1CCCC1CNC(=O)c1cc(S(N)(=O)=O)ccc1OC` (stereo not given), the Potency result was “inactive”.

With `CCCCc1oc2ccc(NS(C)(=O)=O)cc2c1C(=O)c1ccc(OCCCN(CCCC)CCCC)cc1`, the Potency is 11.8 µM (active).

In the case of `Cc1ccnc2c1NC(=O)c1cccnc1N2C1CC1`, the Potency entry was “inactive”.
